The campaign covered roughly 1,900 compounds. About 390 (21%) were called active. The rule behind the calls is not given here. Not all results are given here.
Experiment: carbachol calcium response in non-induced M3R cells, confirmation, counter-screen for RGS4 inhibitor project, cell-based, HEK293 M3R (AID 493000);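 note: RGS4 induction absent so cells express M3R without RGS4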;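 for activity (percent): higher means more calcium signal and flags a non-specific hit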
Details: carbachol calcium Fluo-4, at 10 µM, submaximal (EC20) carbachol stimulus; hits give high values, buffer wells 0%, carbachol control wells 100%
With `C=CCSc1nc2c(c(=O)[nH]1)C(C(C)C)C(C#N)=C(N)O2` (stereo not drawn) the activity (percent) was 49.5% (active). In the case of `Oc1ccc(-c2[nH]ncc2-c2nc3ccccc3s2)c(O)c1`, the activity (percent) is reported as “inactive”. For `O=C(NCCCc1ccccc1)C1CCC(CNc2c(N3CCCCC3)c(=O)c2=O)CC1` (stereo not drawn), the activity (percent) was “inactive”. For `O=C(O)C(c1ccccc1)N1C(=O)/C(=C\c2ccc(-c3cccc(Cl)c3)o2)SC1=S` (stereo not drawn), the activity (percent) was “inactive”. In the case of `C1=C(N2CCOCC2)/C(=C/c2nc3ccccc3[nH]2)CC1`, the activity (percent) is reported as “inactive”. For `CCc1nnc(NS(=O)(=O)c2ccc(N=Cc3c(C)[nH]n(-c4ccc(C)cc4)c3=O)cc2)s1`, the activity (percent) was “inactive”. In the case of `CCc1ccc2oc(-c3ccc(N)cc3)nc2c1`, the activity (percent) is reported as 37.5% (active). In the case of `Cc1nn2c(=O)cc(COC(=O)c3ccc(NC(=O)C(C)(C)C)cc3)nc2s1`, the activity (percent) is reported as “inactive”. In the case of `O=S(=O)(Nc1nccs1)c1ccc2c(c1)OCCO2`, the activity (percent) is reported as “inactive”. With `CC(C)c1nc(SCC(=O)Nc2cccc(C(=O)O)c2)c2c3c(sc2n1)CCCC3` the activity (percent) was 41.5% (active). In the case of `S=c1[nH]nc(-c2cccnc2)n1/N=C/C(Cl)=C\c1ccccc1`, the activity (percent) is reported as “inactive”. In the case of `O=C1Nc2ccc(Br)cc2/C1=N/N=C/C1=C(N2CCOCC2)C(=C\c2ccccc2)/CC1`, the activity (percent) is reported as 31.5% (active). For `Cc1ccc(Nc2nc(N)nc(CN3CCN(Cc4ccccc4)CC3)n2)cc1Cl`, the activity (percent) was “inactive”. With `O=C(Nc1ccc(Cl)cc1)OCc1cc(-c2ccccc2)on1` the activity (percent) was “inactive”. For `COc1ccccc1C1C(C#N)=C(N)Oc2c1c(-c1ccccc1)nn2-c1ccccc1` (stereo not drawn), the activity (percent) was 34.5% (active). In the case of `COc1ccc(C(C[N+](=O)[O-])n2nc(C)cc2C)cc1` (stereo not drawn), the activity (percent) is reported as “inactive”. With `Cc1ccc(SC(CC(=O)c2ccc(C(C)(C)C)cc2)C(=O)O)cc1` (stereo not drawn) the activity (percent) was “inactive”. In the case of `C=C(C)C(=O)O[C@H]1C/C(C)=C\C(=O)/C=C(\C)[C@H](O)[C@@H]2OC(=O)C(=C)[C@@H]21`, the activity (percent) is reported as “inactive”. In the case of `COc1ccc2c(c1OC)C(=O)OC2Nc1nc(-c2ccccc2)cs1` (stereo not drawn), the activity (percent) is reported as “inactive”. For `O=C(O)c1ccc2c(c1)C(=O)N(c1ccc(/C=C/C(=O)c3ccccc3)cc1)C2=O`, the activity (percent) was 32% (active). With `Cc1c(NC(=O)c2coc(=O)c(Br)c2)c(=O)n(-c2ccccc2)n1C` the activity (percent) was “inactive”. In the case of `CCOc1ccc(/C=N/NC(=O)CSc2ccccn2)cc1O`, the activity (percent) is reported as “inactive”. In the case of `COc1cc(/C=C2/SC(=S)N(Cc3ccccc3)C2=O)cc(OC)c1O`, the activity (percent) is reported as “inactive”. For `COCCCNC(=S)N(CCN(C)C)Cc1cc2cc3c(cc2[nH]c1=O)OCCO3`, the activity (percent) was “inactive”. With `COc1cc2c(cc1O)C(SC)=NC(C)(C)C2` the activity (percent) was “inactive”. For `C[C@H](NC(=O)c1nc[nH]c1C(=O)NCC(=O)OC(C)(C)C)c1ccccc1`, the activity (percent) was “inactive”. With `O=C(Nc1ccccc1)OCc1cc(-c2ccc(Cl)cc2)on1` the activity (percent) was “inactive”. In the case of `CCCCOC(=O)CNc1nnc(SCC(=O)OCC)[nH]c1=O`, the activity (percent) is reported as “inactive”.

Reference: PubChem BioAssay AID493000 (Johns Hopkins Ion Channel Center, 2010)
